About 2,100 (3.2%) of roughly 65,000 compounds showed an effect of 50% or more. The median lay at about -52%. Only a selection was taken, and strong results are over-represented in it overall.

The subject of the assay is Plasmodium falciparum. The assay is described as follows: Screen against P. falciparum Asexual Blood Stage (ABS), at 5uM. As to conditions: tested at 5 uM. The format is functional, Dd2.
As for `Fc1cccc(N2CCCC3(CN(Cc4ccco4)CCO3)C2)c1` (stereo unspecified), the INHIBITION is given as 43.7%.
For the molecule `COCCN1CCC2(CC1)CC(NC(=O)CN(C)C)c1ccccc1O2` (stereo unspecified), the INHIBITION is on record as 67.7%.
For `Cc1nn(C)c(N(C)C)c1CNCc1ccccc1CN(C)C` the value was 18.8%; for `COc1c(CNC2CCOc3ccccc32)c(C(C)C)nn1C` (stereo unspecified), -20.7%; for `CCNC(=O)c1cn2cc(-c3ccccc3Cl)n(CC3CC3)c(=O)c2n1`, 43.7%.
For the molecule `CN1CCC2(CC1)CC(NC(=O)c1csnn1)c1ccccc1O2` (stereo unspecified), the INHIBITION is given as -8.75%.
For `CCOC(=O)[C@H]1[C@@H](O)C(=O)N(C)C12CCN(C(=O)CC1CCCC1)CC2` the value was -1.62%.
For `CC(C)CNc1cc(-c2c[nH]nc2C2CCN(C(=O)C3CC3)C2)ccn1` (stereo unspecified) the value was 84.6%.
For `Cc1cc(C)n(CC(C)NC(=O)NCc2c(C)cc(C)[nH]c2=O)n1` (stereo unspecified) the value was -51.8%; for `Cc1n[nH]cc1CNCC1(c2ccc3c(c2)OCO3)CCOCC1`, -37.3%; for `Fc1ccc(CN2CCCC3(COCCN(Cc4c[nH]nn4)C3)C2)cc1` (stereo unspecified), 61.7%.
As to `Cc1csc(CCCNC(C)CC(=O)Nc2ccc(F)cc2)n1` (stereo unspecified), the INHIBITION is 50.5%.
For `Cc1cc2n(n1)CC(CNC1CCN(CCc3ccccc3)CC1)CN2` (stereo unspecified) the value was 68.6%; for `CC(=O)N(Cc1noc(C)n1)C1CCN(CCOc2ccccc2)C1` (stereo unspecified), -79.1%.
With `CCOc1cc(Cl)c(CN2CCC3(CCCNC3=O)C2)cc1OC` (stereo unspecified) the figure was -15.1%; with `CCc1cnc(N2CCC3(CCN(Cc4cccc(C)c4)C3=O)C2)nc1` (stereo unspecified), 44.1%; with `CN1CCC(N(CCc2ccccc2)C(=O)c2ccc(C#N)cc2)CC1`, 28.4%.
For `CN(CC(F)(F)F)C(=O)CNC(=O)N1CCCC(N(C)C)C1` (stereo unspecified) the value was -126%.
As to `CN1CCC2(CC1)CN(C(=O)c1cccnc1)c1ccc(Cl)cc12`, the INHIBITION was 57.5%.
For `CN(CCc1ncnn1C1Cc2ccccc2C1)C1CCS(=O)(=O)C1` (stereo unspecified) the value was -63.2%.
With `Cc1cc(C)c(CCNC(=O)CN2CCCN(C(N)=O)CC2)c(C)c1` the figure was -67.4%; with `CCC(CN1CCCC1)n1cncc1-c1cnn(-c2ccc(F)cc2)c1` (stereo unspecified), 43%.
For `CCS(=O)(=O)N1CCC2(CCCN(Cc3ccc(F)c(F)c3)C2=O)C1` (stereo unspecified) the value was -68%.
On to `Cc1nc(C)c(S(=O)(=O)NC(=O)c2sccc2C)s1`, for which the INHIBITION is on record as -118%.
With `Cc1noc(C)c1CN1CCO[C@H]2CN(Cc3cccc(F)c3)C[C@H]21` the figure was -32.1%; with `c1csc(-c2noc(CNCCn3cccn3)n2)c1`, -114%; with `CC(C)CC(C)NCc1cccnc1N1CCN(c2ccccn2)CC1` (stereo unspecified), 56.6%.
With `Cc1nn(C)c(C)c1C1CCCN1C(=O)c1ccc2nnc(C)n2c1` (stereo unspecified) the figure was -60.9%.
With `O=C1Nc2ccccc2C1C1CCN(C(=O)C2CC2)CC1` (stereo unspecified) the figure was -87.8%; with `CCc1ccc2nc(C)cc(C(=O)NC[C@@H]3CCNC[C@H]3O)c2c1`, -49.3%.
For `CCOC(=O)[C@]12CCCN(Cc3cccs3)C[C@H]1CN(C(C)C)C2`, the INHIBITION is listed as 9.63%.
With `CSCCc1ccc(NC(=O)NCc2ccnc(N(C)C)c2)cc1` the figure was -46.2%; with `Clc1ccc(CNc2cnn(CCN3CCOCC3)c2)cc1Cl`, -55.6%; with `CS(=O)(=O)N1CCCC1CS(=O)(=O)c1ccccc1` (stereo unspecified), -100%.
For `CNc1cc2c(nn1)CCN(C(=O)c1ccc3c(c1)OCO3)C2` the value was -135%; for `O=C(c1cccc(Cl)c1)N1CCCn2c(CN3CCCCC3)nnc2C1`, 10.2%; for `CCCn1ncc(CN2C[C@@H]3CCCN3C[C@@H]2CCSC)c1C`, 29.3%.
With `COc1ccc(F)cc1S(=O)(=O)NCC(c1cccn1C)N(C)C` (stereo unspecified), the INHIBITION is recorded as -7.7%.
For `COc1ccc(CN2CCc3ncnc(OC(C)C)c3CC2)cc1` the value was 63.6%.
As to `CC(C)c1nc(C2CCCN2Cc2nnc(C3CCC3)o2)no1` (stereo unspecified), the INHIBITION came out at 53.5%.
With `COCCO[C@H]1CCN(Cc2cccnc2)[C@H]1Cc1cccnc1`, the INHIBITION is 3.22%.
With `CC(NC(=O)N1CCN(c2cccs2)CC1)c1ccncc1` (stereo unspecified) the figure was -28.9%.
Turning to `Cc1ccc(C(=O)N2CCCN(Cc3cccs3)CC2)n1C`, the INHIBITION came out at 55.6%.
For `CC(C)(C)CN1CCCC12Cc1ccccc1CNC2=O` (stereo unspecified) the value was 2.53%; for `CCCN1CCC(c2nc3ccc(NCc4ccccc4)cn3n2)CC1`, -1.75%.
With `O=C(C1CCOCC1)N1CCC(OCc2cccnc2)CC1` the figure was -110%; with `CS(=O)(=O)N1CCC2(CC1)CC(NCC1CC1)c1ccccc12` (stereo unspecified), 48.3%.
As to `CSC(C)(C)CNC(=O)NC1CCN(CC=C(C)C)CC1`, the INHIBITION is on record as -10.7%.
On to `Cc1ccsc1CN(CCN(C)C)Cc1ccccn1`, for which the INHIBITION is on record as 58.9%.
For `Cc1ncccc1NC(=O)c1nc2c(n1C)CCN(C(=O)C1CC1)C2` the value was -117%.
`Cc1nccn1-c1ccc(N2CCC(NC(C)CC(C)C)CC2)cc1` (stereo unspecified): the INHIBITION is reported as 30.2%.

These data come from ChEMBL document CHEMBL4513216, “Probing the Open Global Health Chemical Diversity Library for Multistage-Active Starting Points for Next-Generation Antimalarials” (ACS Infect Dis, 2020).
